Test results reported in PubChem BioAssay AID1508600 (Functional Genomics Laboratory (NCATS/FGL), 2020).
Among all 53,000 sequences or so, about 3,700 (7%) were called active. The entries come from a sample that favours actives as a whole. Unmarked numbers belong to inactive results.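 The calls were made as follows: active = gene knockdowns whose robust z-score for IL-1 alpha signal is at least 2 or at most -2, so actives lie on both sides; inactive = the rest.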

Assay: Components of the Cytosolic LPS Sensing Pathway: Gene Identification via Genome-wide siRNA Screen;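 also: robust z of the log signal after scaling to non-targeting control siRNA wells of the plate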
Details: RAW264.7 macrophages, IL-1a HTRF, actives lie on both sides, screened at 100 nM (by protocol), cells primed 5 h with Pam3CSK4 first
How it was run: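 Three distinct siRNAs per gene were tested singly at 100 nM in RAW264.7 macrophages. Following Pam3CSK4 priming and 24 hour LipidA transfection, IL-1a secretion was read by HTRF.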

Sequence | z-score
CCAUCCCGUUCACUAGAGATT against Mypn | -1.73
GAGAGGGCAUAAUGGUUUUTT against H3c3 | 4.58 (active)
GGCGGUGGAGGUGAUAUAUTT against Dennd6a | -2.01 (active)
CCACCGGAUCGAAGACAGUTT against Tanc2 | -1.28
GAAUUGUCUUACUUGGAAATT against Gimap4 | 2.05 (active)
GCAACAUCGUAUGUUAAUGTT against Slc9a4 | 0.0571
GGAGGCCAUCACACUUAGATT against 4933421I07Rik | -2.27 (active)
CCUUAUUGAGACGAAUACGTT against Fastkd1 | -0.958
GGGAUCAUCUCUUUUGCUGTT against Olfr720 | -1.33
GGUUCUGGAUUUCUGUUUUTT against Phf24 | -1.38
GCGGAGUCUUUGGCUUAGATT against Lratd2 | 1.03
GGUUAAACCCUCUUCUCAUTT against Uhrf2 | -0.645
GGAUCUAUAUCCAGUAGAGTT against Mief2 | 3.38 (active)
GCUAGAUAUCCGGAACCAATT against Ndufv3 | -0.752
GCUUAUUUCGCCUAUGUGGTT against Slc24a2 | -1.11
GGUUGUAGGAGAGGAAGCCTT against Apobr | -0.572
GGGACUCAGAAUCCACACUTT against Olfr1046 | 1.91
GGCCCUAAUUUCAGUAAUATT against Pigv | 0.568
CCUGAGACUGCAUCUUUUCTT against Slc10a7 | -0.693
GGCUGCUCAAAAAGAACAUTT against Kif21b | 0.645
GGAAGUUAAUGGGUAAAGUTT against Olfr365 | -1.67
CCAAGGGUUGCUUCGAGCATT against Upk1a | -0.489
GGAGUUUAUGAAAUUCAACTT against Fcgrt | 1.34
GGAGCUAAACUCCUUGAAGTT against Slc22a4 | 2.07 (active)
GGACACCACCAAUCUUGACTT against Arsg | -1.57
GGAGCAGACUUUAAAAUGATT against Stau1 | -0.626
GGUUCUCCAUACUUAUGCCTT against Prex1 | 2.97 (active)
CGGGACACUUGAAUUGGCUTT against Frmd4a | -2.25 (active)
GGACUAUAUGAGAUAAACUTT against Pask | 0.371
GGCCAAAAGUAUGAAAGUATT against Tspan1 | 0.45
